# Screening results deposited in PubChem by National Center for Advancing Translational Sciences (NCATS).
# D2 ag-1: D2 dopamine receptor (human) agonism; 0.53% of 340,000 active; activation, % at 2 µM; P14416; HEK293 T-REx D2 cells, calcium flux agonist mode;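 active = activation over 3 SD above normal in the single-dose calcium agonist read, cut at about 30% in these data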
# Target sequence (P14416 whole entry, looked up): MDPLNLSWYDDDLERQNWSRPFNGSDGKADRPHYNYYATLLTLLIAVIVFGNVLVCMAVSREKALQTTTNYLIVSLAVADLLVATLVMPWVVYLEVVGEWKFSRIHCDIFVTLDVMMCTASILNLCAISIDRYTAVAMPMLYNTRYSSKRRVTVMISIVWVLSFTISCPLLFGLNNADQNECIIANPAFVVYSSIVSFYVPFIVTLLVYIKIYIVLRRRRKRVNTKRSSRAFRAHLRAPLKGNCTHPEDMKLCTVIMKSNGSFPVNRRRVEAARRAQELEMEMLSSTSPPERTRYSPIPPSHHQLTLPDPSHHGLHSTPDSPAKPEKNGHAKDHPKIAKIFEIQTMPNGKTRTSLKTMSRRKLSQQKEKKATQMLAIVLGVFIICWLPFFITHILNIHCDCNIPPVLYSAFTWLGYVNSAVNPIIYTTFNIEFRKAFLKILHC
#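 In this primary screen, compounds producing a positive calcium signal within 180 s of addition to tetracycline-induced, force-coupled HEK293 Trex D2 cells are flagged; cells are dye-loaded with a no-wash calcium kit beforehand.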
# D2 PAM-1: positively modulates the human D2 dopamine receptor allosterically | P14416 | HEK293 T-REx D2, calcium flux, EC20 dopamine potentiation | potentiation, % at 10 µM | 0.34% of 340,000 active;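 active = potentiation over 3 SD above the plate norm, cut at about 30% in these data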
#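 Potentiation of an EC20 dopamine calcium response is measured in a force-coupled, tetracycline-inducible Hek293 Trex D2 line. Compound-only kinetic reads over 180 s flag agonists before dopamine addition.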
# D2 antag: antagonizes the human D2 dopamine receptor; P14416; HEK293 TREx D2 cells, calcium flux, dopamine EC80; 2% of 340,000 active; inhibition, % at 10 µM; in the data active = inhibition above about 30%; inactive = below that, where a call was filed
#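 Overnight-induced (tetracycline, 30 C) HEK293 T-REx cells carrying force-coupled D2 receive a no-wash calcium dye, then compound, then EC80 dopamine at 180 s; signals are read kinetically throughout.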
# D2 ag-2: agonists of human D2 dopamine receptor (beta-arrestin); 0.084% of 360,000 active; DiscoveRx PathHunter D2 beta-arrestin, luminescence, 90 min; 100% = 57 uM dopamine signal; activation, % (test concentration not listed); AID 624465; in the data active = activation above about 40%; inconclusive = between about 15% and that limit
#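 Agonist mode: compounds alone added to overnight-plated D2 PathHunter cells for 90 min at 37 C, with 57 uM final dopamine (EC100) defining full response. Beta-arrestin recruitment detected by chemiluminescent reagent, read after 1 h at ambient temperature.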
# D2 PAM-2: potentiates the human D2 dopamine receptor allosterically. 0.23% of 360,000 active. potentiation, % (test concentration not listed). DiscoveRx D2 beta-arrestin cells, luminescence, 90 min; 100% = 57 uM dopamine signal. P14416; in the data active = potentiation above about 50%; inconclusive = mostly about 30% to 49%
#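 PathHunter D2 cells, attached overnight at 37 deg C, received compound in DMSO plus dopamine at EC20 (50 nM final) for 90 min at 37 deg C. Beta-arrestin recruitment was read as luminescence after 1 h with detection reagent at ambient temperature.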
# Numbers stand for hits; n = inactive; u = inconclusive; x = no result shown. Shown are actives, neighbours in structure and some others; about 2.4% of the full set was active somewhere.
SMILES,D2 ag-1,D2 PAM-1,D2 antag,D2 ag-2,D2 PAM-2
CC(C)c1ccc(N2C(=O)/C(=C/N(C)C)SC2=S)cc1,30,n,n,n,n
COc1ccc(CCN2C(=O)c3[nH]nc(-c4ccccc4O)c3C2c2cccc(Cl)c2)cc1 (stereo not given),n,n,n,n,91.2
CCc1nnc(SC(CC)C(=O)Nc2cccc(OC)c2)c2cc3oc(C)cc3n12 (stereo not given),n,n,x,x,x
Cc1ccccc1C(=O)NC(=S)Nc1ccccc1C(F)(F)F,n,n,50,n,n
Nc1cc(C(=O)OCC(=O)Nc2ccc(N3CCOCC3)cc2)ccc1Cl,n,n,48.0,n,n
O=C(Cn1cc(SCc2ccc(F)cc2)c2ccccc21)N1CCCCC1,x,n,x,x,x
Cc1ccc(-c2nnc(SCc3ccccc3)o2)cc1,n,n,x,x,x
COC(=O)c1ccc(CN2CCC(CO)(Cc3cccc(OC)c3)CC2)cc1,n,n,37,n,n
OC(C#CCN1CCCC1)(c1ccccc1)c1cccnc1 (stereo not given),n,n,n,n,n
Cc1occc1C(=O)Nc1c(F)cc(F)cc1Br,n,n,34,n,n
CCN(CC(=O)Nc1c(F)cccc1F)C(=O)c1ccc(N2CCOCC2)c([N+](=O)[O-])c1,n,n,n,n,n
CCOC(=O)CSc1nc2sc3c(c2c(=O)[nH]1)CCCC3,n,n,n,n,n
COc1ccc(Nc2ncc3c(n2)CCN(Cc2cccc(F)c2F)C3)c(OC)c1,n,n,x,x,x
Cc1cccc(-c2nc(CCNC(=O)c3ccccc3Br)cs2)c1,n,n,x,x,x
CCN(C(=O)c1c(C)oc2ncnc(N3CCCCC3)c12)c1cc(C)ccc1C,n,n,x,x,x
CC1CCN(CCOCCOc2ccccc2Br)CC1,n,n,n,n,n
COc1cccc(-n2nnc(-c3nc(-c4ccccc4F)no3)c2C)c1,n,n,x,x,x
COc1ccc(CCNCC(=O)Nc2ccc(C)c(S(=O)(=O)N(C)C)c2)cc1,n,n,33,n,n
Cc1ccc(CCNC(=O)c2sc3ncccc3c2-n2c(C)ccc2C)cc1,n,n,x,x,x
COc1cc(OC)cc(C(=O)N2CCC(N3CCCCCC3)CC2)c1,n,38,n,n,n
Cc1ccc(C)c(-c2nnc(NC(=O)c3ccco3)o2)c1,n,n,40.5,n,n
COc1ccccc1C(=O)NC1CC2CCC(C1)N2Cc1ccccc1 (stereo not given),n,n,89,n,n
O=C1C2CCCCN2C(=O)N1CCCCN1CCN(c2cccc(Cl)c2)CC1 (stereo not given),n,n,92,n,n
N#Cc1ccc(-c2cccs2)nc1SCc1ccc(Cl)cc1Cl,n,n,x,x,x
Cc1nn(C(C)C(=O)Nc2ccccc2C(F)(F)F)c(=O)c2c1sc1ccccc12 (stereo not given),n,n,x,x,x
SMILES,D2 ag-1,D2 PAM-1,D2 antag,D2 ag-2,D2 PAM-2
Cc1onc(-c2ccccc2)c1C(=O)OCC(=O)Nc1ccc(Cl)cc1,n,n,37,n,n
Cc1cccc(NC(=O)Cn2nc(-c3ccccc3)c3cnc4ccccc4c32)c1,n,n,x,x,x
CCn1nc(C)c2c(-c3ccccc3)cc(=O)n(C(C)C(=O)Nc3cccc(F)c3)c21 (stereo not given),n,n,x,x,x
Cc1ccc2c(CN3CCN(C(=O)c4ccc(Br)cc4)CC3)cc(=O)oc2c1,n,x,x,x,x
C/C(=N\Nc1cccc([N+](=O)[O-])c1)c1cc(F)ccc1O,n,n,35,n,n
S=C1SCN(Cc2ccccn2)CN1Cc1ccco1,n,n,36,n,n
CN(CCOc1ccc(Cl)c(Cl)c1)Cc1ccccc1,n,n,65,n,n
O=C(Cn1nc(CNc2ccc(Cl)cc2)[n+]2c1CCCCC2)c1ccccc1,n,n,n,n,n
CC(OC(=O)c1ccc(NC(=O)CC#N)cc1)C(=O)NCCC1=CCCCC1 (stereo not given),n,n,38,n,n
COC(=O)c1scc(-c2ccc(C)cc2)c1S(=O)(=O)N1CCN(c2cccc(Cl)c2)CC1,n,n,x,x,x
O=C(c1ccc([N+](=O)[O-])cc1)N1CCC(n2nnc3cc(F)ccc32)CC1,n,33,n,n,n
COc1ccccc1N1CCN(C(=S)Nc2ccc(F)cc2)CC1,n,n,n,n,n
O=C(O)c1cccc(N/N=C/c2cccc3ccccc23)c1,n,47,n,n,n
C=CCn1c(-c2c(C)nc3cc(C)ccn23)n[nH]c1=S,n,n,35.6,n,n
O=C(Cn1c(=O)oc2cc(S(=O)(=O)NC3CCCC3)ccc21)Nc1ccc(F)c(F)c1,n,n,x,x,x
CCNc1ccc2noc3c2c1C(=O)c1ccccc1-3,x,x,x,n,70
CC[N+](C)(C)CC/C=C1/c2ccccc2Sc2ccc(Cl)cc21,n,n,n,n,n
Cc1ccc(N(CC(=O)NCCSc2nc3ccccc3s2)S(=O)(=O)c2ccccc2)c(C)c1,n,n,55,n,n
CSc1ccccc1NC(=O)c1cnc2scc(C)n2c1=O,n,35.7,n,n,n
CC(C)CCN1CCN(Cc2cccc(C(F)(F)F)c2)CC1CCO (stereo not given),n,n,76,n,n
O=C(C#Cc1ccccc1)Nc1ccc(F)cc1,n,n,47,n,n
O=C(O)CC(c1ccc(Br)cc1)N1Cc2ccccc2C1=O (stereo not given),n,n,42.3,n,n
CC1=C(C(=O)OC2CCCC2)C(c2ccccc2Cl)CC(=O)N1 (stereo not given),n,n,x,x,x
CC(C)(C)OC(=O)N1CCC[C@H]1C(=O)Nc1ccc(Br)cc1,n,n,n,n,n
Cc1cc(C)c(S(=O)(=O)N2CCN(c3ccc([N+](=O)[O-])c(NCc4ccco4)c3)CC2)c(C)c1,n,n,n,n,n
SMILES,D2 ag-1,D2 PAM-1,D2 antag,D2 ag-2,D2 PAM-2
COc1ccccc1N1CCN(CC(O)c2c(C)[nH]c3ccccc23)CC1 (stereo not given),n,n,65,n,n
COc1ccccc1NC(=O)CNC(c1ccccc1)c1ccccc1,n,x,36.0,n,n
COc1ccc2c(C)c(CCC(=O)NCc3cccc(Cl)c3)c(=O)oc2c1,n,n,x,x,x
COc1cccc(/C=N/NC(=O)CNC(=O)c2cccnc2)c1O,n,n,n,n,n
COc1ccccc1NC(=O)C(C)Sc1nnc2ccc3ccccc3n12 (stereo not given),n,n,x,x,x
CCCCNC(=S)N/N=C/c1ccc(C#N)cc1,n,n,39.3,n,n
